DRD3 antagonist – qHTS of D3 Dopamine Receptor Antagonist: qHTS. D(3) dopamine receptor (Homo sapiens), P35462. max response, negative = inhibition, %. AID 652054, 2013. 360,000 tested, 2.5% active. D3R cells, DiscoveRx beta-arrestin luminescence, antagonist mode; stronger effect = lower value; in the data active = max response below about -50%; inconclusive = no clear call, values can overlap the other calls; note: % is set by controls: 0 for no effect and ±100 for the full control effect
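Cells plated overnight at 1500 cells/well, then exposed to library compounds with dopamine controls for 90 minutes at 37 degrees C. DiscoveRx reagent added for 30–60 minutes at room temperature; luminescence read, quantitative HTS format.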
D3 ag – qHTS of D3 Dopamine Receptor Agonist: qHTS | max activation, % | 410,000 tested, 0.58% active | AID 652048, 2013 | D3R DiscoveRx beta-arrestin cells, luminescence, 90 min; in the data active = max activation above about 30%; note: 0% is about no effect
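Agonist mode: compounds and dopamine controls were applied to plated cells for 90 min at 37 degrees C after an overnight attachment at 1500 cells/well. Luminescent read-out followed 30 - 60 minutes at room temperature with DiscoveRx detection reagent.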
GLP-1R inv ag – qHTS of GLP-1 Receptor Inverse Agonists (Inhibition Mode). Glucagon-like peptide 1 receptor (Homo sapiens), P43220. HEK293 GLP-1R CRE-luciferase, luminescence, 24 h; GLP-1R form is constitutively active. Potency, µM (doses to about 38.3 µM), for the others: at the top dose activity change, negative = inhibition, most hits filed as inhibitors. 410,000 tested, 1.6% active. AID 624417, 2012; note: potency is the fitted concentration of half-maximal effect; % is set by controls: 0 for no effect and ±100 for the full control effect; nearly all actives have a fitted effect of over 55% in size
Target sequence (P43220 whole entry, looked up): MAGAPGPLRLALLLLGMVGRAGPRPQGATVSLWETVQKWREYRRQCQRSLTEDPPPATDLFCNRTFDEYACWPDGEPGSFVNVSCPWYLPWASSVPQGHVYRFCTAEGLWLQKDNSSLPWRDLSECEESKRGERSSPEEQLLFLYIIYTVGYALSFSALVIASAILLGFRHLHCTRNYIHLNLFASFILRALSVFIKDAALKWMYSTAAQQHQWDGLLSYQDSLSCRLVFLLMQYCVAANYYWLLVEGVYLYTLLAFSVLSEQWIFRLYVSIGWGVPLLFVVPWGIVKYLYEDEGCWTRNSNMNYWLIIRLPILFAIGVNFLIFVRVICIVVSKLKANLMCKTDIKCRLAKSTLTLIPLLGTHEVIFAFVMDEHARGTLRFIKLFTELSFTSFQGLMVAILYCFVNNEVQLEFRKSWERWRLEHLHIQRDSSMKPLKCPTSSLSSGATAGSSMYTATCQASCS
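Inverse agonists were sought by their lowering of basal cAMP reporter luciferase output in HEK293 cells stably carrying constitutively active human GLP-1R, after 24 h compound treatment.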
ClpP mod – qHTS Assay for Activators of ClpP | Potency, µM (titrated, usually from 57.5 µM), for inactives: at the top dose activity change, negative = active | 340,000 tested, 1.9% active | purified B. subtilis ClpP, FRET peptide cleavage, 20 min | ATP-dependent Clp protease proteolytic subunit (Bacillus subtilis (strain 168)), P80244 | AID 651965, 2013; active = well fitted falling curve with a large enough effect; inconclusive = small, poorly fitted or top-dose-only effect; inactive = no such curve, though single readings can be large or run the other way; note: potency is the fitted concentration of half-maximal effect; the source files actives as falling curves though it sought activators and does not explain the sign; nearly all actives have a fitted effect of over 65% in size
Target sequence (P80244 whole entry, looked up): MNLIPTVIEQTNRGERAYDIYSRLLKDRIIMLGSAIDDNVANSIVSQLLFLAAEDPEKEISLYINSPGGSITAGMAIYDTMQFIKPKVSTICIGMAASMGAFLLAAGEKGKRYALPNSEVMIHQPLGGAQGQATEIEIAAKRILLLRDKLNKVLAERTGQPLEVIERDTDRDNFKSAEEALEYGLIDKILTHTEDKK
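Buffer: 100 mM Tris/HCl pH8, 100 mM KCl, 0.05% low protease BSA, 2.5% glycerol, 0.01% Tween-20. ClpP 10 microg/mL final; 20 min RT; delta FRET normalized to ADEP and DMSO controls.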
HEK293 tox – qHTS of GLP-1 Receptor Inverse Agonists: Cytotox Screen; 410,000 tested, 0.13% active; Potency, µM (highest dose often 38.3 µM), inactives show at the top dose activity change, negative = inhibition, actives largely listed as inhibitors; HEK293 cAMP-luciferase reporter cells, luminescence, 24 h;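 note: loss of luciferase light is scored as toxicity; potency is the fitted concentration of half-maximal effect; % is set by controls: 0 for no effect and ±100 for the full control effect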
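Here, cytotoxicity is scored as loss of luminescence. The MLSMR collection was tested on cells seeded in medium containing 10% Nu serum, with a 24 hr compound exposure preceded by 12 hours of culture.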
GLP1R ag – qHTS of GLP-1 Receptor Agonists; Glucagon-like peptide 1 receptor (Homo sapiens), P43220; HEK293 GLP-1R CRE-luciferase, luminescence, 4-6 h; cells express a hypersensitive GLP-1R form; Potency, µM (series often up to 45.6 µM), for inactives: top-dose activation, usual class: activators; 380,000 tested, 0.007% active; AID 624172, 2012; note: potency is the fitted concentration of half-maximal effect; % of control where 0% means no effect
* hit, by the source's call; ? = inconclusive; . = no result given. Only some compounds are listed: those with a hit (about 5.7% of all), similar ones and a draw of the others. Unless noted, calls come from the whole dose curve; as a rule, active = well fitted curve in the direction sought with a large enough effect; inconclusive = small, poorly fitted or top-dose-only effect, or another doubt; inactive = no such curve, though single readings can be large; an effect the other way counts as inactive or inconclusive.

SMILES | DRD3 antagonist | D3 ag | GLP-1R inv ag | ClpP mod | HEK293 tox | GLP1R ag
CC(C)c1ccc(Nc2ncnc3onc(-c4ccc(F)cc4)c23)cc1 | . | -12.6 | ? | 22.4µM* | 36.4% | .
COc1ccc(C=C2CS(=O)(=O)CC(=Cc3ccc(OC)cc3)C2=O)cc1 | -63.7* | -8.2 | ? | -1.0% | ? | -16.9%
COc1ccc(C(=O)CSc2nnc(C3CCCCC3)n2N)c(OC)c1 | 15.4 | 8.7 | 4.9% | -0.7% | 1.3% | 5.5%
Cc1nnsc1-c1nc2ccccc2n1C(CCc1ccccc1)c1nc2ccccc2[nH]1 (configuration not stated) | -12.1 | -9.5 | 11.2µM* | -14.1% | -15.7% | .
COc1ccc2[nH]c3c(NCCN(C(C)C)C(C)C)ncnc3c2c1 | 22.1 | -13.2 | ? | 17.8µM* | -3.6% | 3.6%
CC1(C)CC(=O)C=C(C#CC2(O)CCCCC2)C1 | 8.9 | 2.8 | ? | 0.6% | 6.6% | -5.6%
CC(CC(=O)Nc1ccc2c(c1)c(=O)n(C)n2-c1ccc2ccccc2c1)C(F)(F)F (configuration not stated) | 0.0 | -12.1 | ? | 5.1% | -26.5% | 12.5%
CCOC(=O)C1(CCOc2ccccc2)CCN(C(=O)c2ccc(-n3cccn3)cc2)CC1 | -0.2 | -0.2 | ? | . | -1.5% | 12.2%
Cc1ccccc1N1CCN(CCCCN2C(=O)C3CCCN3C2=O)CC1 (configuration not stated) | -84.1* | -14.2 | -8.8% | -2.0% | 2.4% | -0.2%
CC(=O)Nc1cccc(C(=O)/C=C/c2cccs2)c1 | -62.4* | -4.9 | ? | -4.7% | -38.6% | -10.8%
O=C(CCS(=O)(=O)c1ccccc1)N1CCCc2ccccc21 | 12.2 | -5.3 | -12.4% | -0.7% | -0.5% | -2.5%
CCc1ccc(-c2cc(C(=O)Nc3ccc(S(=O)(=O)NC(C)=O)cc3)c3ccccc3n2)cc1 | -93.5* | -12.6 | -25.6% | -12.1% | 3.7% | 1.1%
CN1CCN(C(=O)c2cc3c(ccc4ccccc43)oc2=O)CC1 | -23.8 | -2.0 | 1.5% | 12.6µM* | 24.7% | -7.6%
CCN(C(=O)c1ccc(C)c(Br)c1)c1ccccc1 | -18.6 | -8.1 | 10µM* | . | 1.3% | 10.0%
Clc1ccccc1OCCN1CCC(Cc2ccccc2)CC1 | -89.9* | -7.0 | ? | 0.9% | ? | 2.1%
O=C(Nc1cccnc1)c1ccc(C(=O)Nc2cccnc2)cc1 | -12.1 | -1.0 | 11.0% | . | -1.6% | 1.3%
Cc1ccc2nc(Cl)cc(=O)n2c1 | -3.2 | -12.3 | 19.5% | 28.2µM* | 11.9% | -0.1%
CCN1CCN(c2ccc(NC(=O)COc3ccc(Cl)cc3C)cc2)CC1 | -51.6* | -23.4 | ? | -0.1% | 5.9% | 6.1%
OCC1(Cc2cccc(Cl)c2)CCCN(Cc2cn[nH]c2C2CCCCC2)C1 (configuration not stated) | ? | -5.4 | ? | -1.2% | -15.8% | 4.5%
Clc1cccc(-n2cc(-c3ccccc3)c3c(NC4CCCC4)ncnc32)c1 | . | -5.3 | -0.9% | -1.5% | 1.3% | .
Cc1ccc(NC(=O)c2ccc(CN3CCc4ccccc4C3)cc2)cc1 | -85.1* | -11.3 | ? | 0.7% | -4.7% | 0.4%
CCCCNC(=O)c1nc(-c2cccnc2)oc1-c1ccc(OC(F)(F)F)cc1 | -3.8 | -4.8 | 1.3% | 5.2% | 1.7% | .
CCCN(CCO)CCCc1ccccc1 | 52.3 | 3.5 | 0.7% | 0.8% | -4.8% | 1.0%
CCOC(=O)C1(CCOc2ccccc2)CCN(Cc2ccc(OCC)c(CO)c2)CC1 | -2.7 | -8.8 | 11.2µM* | 0.1% | 0.0% | -1.4%
CCCOC(=O)c1cc(O)c(O)c(O)c1 | . | 10.0 | . | . | . | 3.3%
SMILES | DRD3 antagonist | D3 ag | GLP-1R inv ag | ClpP mod | HEK293 tox | GLP1R ag
CCCCCCCCN1C(=O)[C@H](CC(=O)NCc2ccc(OC)c(OC)c2)C[C@@]2(C(=O)OCC)CCCC=C12 | -15.4 | -5.0 | 10µM* | 5.8% | ? | 3.6%
CCOC(=O)c1ccc(CN(Cc2ccc(Cl)cc2Cl)S(=O)(=O)c2cccc(Cl)c2)cc1 | . | -4.2 | 3.5% | -1.3% | 2.6% | .
CCCCCCCCN1C(=O)[C@H](CC(=O)NCc2cccs2)C[C@@]2(C(=O)OCC)CCCC=C12 | 20.8 | 7.2 | 10µM* | -2.4% | -18.0% | -2.1%
COc1ccc(NC(=O)c2cc(-c3sc(NC(=O)c4ccccc4)nc3C)n(Cc3ccccc3)n2)cc1 | 9.1 | 4.3 | ? | 4.6% | -0.7% | .
Cc1ccc(S(=O)(=O)N2C(c3ccc(Cl)c(Cl)c3)CC=C(C(=O)O)C2c2ccc(Cl)cc2)cc1 (configuration not stated) | ? | -13.8 | ? | 0.6% | -23.7% | .
COCCCN1C(=O)c2oc3ccccc3c(=O)c2C12C(=O)N(C)c1ccccc12 (configuration not stated) | . | -9.1 | 9.8% | 0.0% | 7.6% | .
C=CC[N@@+]12CC[C@@]34c5ccccc5N5/C=C6/[C@H]7C[C@H]8[C@@]9(CC[N@@+]8(CC=C)C/C7=C/CO)c7ccccc7N(/C=C(/[C@@H](C[C@@H]31)/C(=C\CO)C2)[C@H]54)[C@@H]69 | . | -3.1 | . | . | . | .
COc1ccc(S(=O)(=O)N2CCC(Oc3ccc(-n4cnnn4)cc3)CC2)cc1OC | . | 3.9 | 12.8% | -0.6% | -7.1% | .
CN(C)CCCNc1cc(N2CCN(C)CC2)ncn1 | . | . | . | -0.6% | . | .
CCCC(=O)N(CCN(Cc1ccccc1)C(=O)CCC)Cc1ccccc1 | 25.6 | -4.5 | 12.6µM* | -0.6% | -23.8% | 0.8%
CC(C)(C)NC(=O)c1cccc2c1OC(C)(C)C2 | 8.9 | 49.2* | ? | 0.7% | 4.9% | 4.8%
CCOc1ccc(S(=O)(=O)Nc2ccccc2C(=O)NCC2CCCO2)cc1 (configuration not stated) | -4.7 | 0.0 | -7.5% | 28.2µM* | 0.7% | 3.5%
O=C(c1ccco1)N1CCN(C(=O)C2CCCc3c2[nH]c2ccc(Cl)cc32)CC1 (configuration not stated) | 5.5 | 3.9 | 5.01µM* | -0.3% | -3.1% | -0.2%
CC1CCN(c2c(NCC3CCC(C(=O)NCc4ccccc4)CC3)c(=O)c2=O)CC1 (configuration not stated) | -61.1* | 0.6 | 6.2% | -2.3% | 0.0% | -3.6%
O=C1CN(C(=O)COC(=O)c2ccccc2Br)c2ccccc2N1 | -55.0* | -16.8 | -9.7% | 2.1% | 3.1% | 11.6%
Cc1ccc(CCNC(=O)CCCn2c(=O)c3ccccc3n(Cc3ccccc3C)c2=O)cc1 | . | 1.8 | -3.1% | -14.9% | -1.5% | .
CCc1cc2c(NCc3ccccc3)nc(C)nc2s1 | -8.7 | 9.4 | ? | -2.6% | -11.7% | -5.1%
CN(C)CCCn1c(N)c(C#N)c2nc3ccccc3nc21 | 7.1 | 5.6 | 4.2% | . | 188.8% | 4.5%
C=CCn1c(=S)[nH]c2cc(C(=O)Nc3ccc(F)cc3)ccc2c1=O | 1.6 | 47.2* | 5.0% | -0.5% | -20.9% | 0.9%
COc1cc(-c2noc(C)c2C#CCCN2C(=O)c3ccccc3C2=O)cc(OC)c1OC | . | . | . | 18.8% | . | .

Screening results deposited in PubChem BioAssay by National Center for Advancing Translational Sciences (NCATS).
